Assay results reported in PubChem BioAssay (NCATS).
Results filed as inconclusive are left out. Activity calls are given as the source filed them. Calls follow the shape of the dose curve; as a rule, active = well fitted inhibition curve with a large enough effect; inconclusive = small, poorly fitted or top-dose-only effect; inactive = flat fitted curve, though single readings scatter.

Tests used:
Experiment in all cases: qHTS profiling for inhibitors of Plasmodium falciparum proliferation (AID 504749); also: nearly all actives have a fitted effect of over 60% in size
Conditions in all cases: P. falciparum in erythrocytes, SYBR Green DNA, 72 h; series mostly up to 12.8 µM
CP265 = test system: CP265
How it was run: (§1)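 Infected RBCs, 0.3% parasitemia/2.5% Hct final; cpd 72 h, 37 C, 5% CO2; lysis buffer with saponin/triton/SYBR Green I, o/n RT dark; FI 485/535; norm. to artemisinin (0.29 uM) and DMSO.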

CP266 = test system: CP266
How it was run: as §1

CP268 = test system: CP268
How it was run: as §1

CP269 = test system: CP269
How it was run: as §1

CP286 = test system: CP286
How it was run: as §1

CP291 = test system: CP291
How it was run: as §1

CP297 = test system: CP297
How it was run: as §1

CP305 = test system: CP305
How it was run: as §1

CP315 = test system: CP315
How it was run: as §1

CP325 = test system: CP325
How it was run: as §1

CP329 = test system: CP329
How it was run: as §1

CP335 = test system: CP335
How it was run: as §1

DFO2036 = test system: DFO2036
How it was run: as §1

DIV17 = test system: DIV17
How it was run: as §1

DIV30 = test system: DIV30
How it was run: as §1

Dd2 = test system: Dd2
How it was run: as §1

ECU = test system: ECU
How it was run: as §1

FAB9 = test system: FAB9
How it was run: as §1

GB4 = test system: GB4
How it was run: as §1

HB3 = test system: HB3
How it was run: as §1

ICS = test system: ICS
How it was run: as §1

JCK = test system: JCK
How it was run: as §1

N140 = test system: N140
How it was run: as §1

P93_24 = test system: P93_24
How it was run: as §1

P94_40 = test system: P94_40
How it was run: as §1

PAD = test system: PAD
How it was run: as §1

PC15 = test system: PC15
How it was run: as §1

PC26 = test system: PC26
How it was run: as §1

PC49 = test system: PC49
How it was run: as §1

SC27B = test system: SC27B
How it was run: as §1

TAB109 = test system: TAB109
How it was run: as §1

TAB113 = test system: TAB113
How it was run: as §1

TAB165 = test system: TAB165
How it was run: as §1

W2 = test system: W2
How it was run: as §1

Measured: Potency

Nc1nc(NC2CC2)c2ncn([C@H]3C=C[C@@H](CO)C3)c2n1
inactive: all assays above
